Test results as given in PubChem BioAssay (NCI).
About 79,000 compounds went through this panel and 15% of them were active in at least one assay; those are over-represented in the sample as a whole. A number with no mark means an inactive call. Activity calls are given as the source filed them. No stated cut-off is given here; in the data, active means growth inhibition above about 70%; inactive means the rest.

What was measured:
[1] = NCI Yeast Anticancer Drug Screen. Data for the wt1 strain (AID 149);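 further: 0% = growth of vehicle-treated wt1 cultures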; conditions: S. cerevisiae wt1 strain (SPY 50644) growth inhibition, stronger effect = higher value
Method in brief: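 Each compound is tested on wt1 yeast and the loss of growth versus vehicle gives the inhibition value.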

[2] = NCI Yeast Anticancer Drug Screen. Data for the rad50EPP+ strain (AID 151);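 further: 0% = growth of vehicle-treated control cultures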; conditions: S. cerevisiae rad50 mutant strain, stronger effect = higher value
Method in brief: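 Yeast strain carrying rad50 alteration (rad50EPP+) exposed to compounds; growth inhibition measured relative to vehicle-treated controls.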

[3] = NCI Yeast Anticancer Drug Screen. Data for the mgt1 strain (AID 153); conditions: S. cerevisiae mgt1 mutant growth inhibition, stronger effect = higher value
Method in brief: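 Yeast mgt1 strain (DNA repair/cell-cycle alteration panel) exposed to compounds; growth inhibition measured relative to vehicle-treated controls.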

[4] = NCI Yeast Anticancer Drug Screen. Data for the rad50 strain (AID 155);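 further: 0% = growth of vehicle-only cultures of the same strain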; conditions: S. cerevisiae rad50 strain growth inhibition, stronger effect = higher value
Method in brief: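 Vehicle-treated cultures provide the reference for the growth inhibition reported for compound-exposed, repair-deficient yeast.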

[5] = NCI Yeast Anticancer Drug Screen. Data for the mec2-1 strain (AID 157); conditions: S. cerevisiae mec2-1 strain, stronger effect = higher value
Method in brief: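 mec2-1 yeast strain, carrying an alteration in DNA damage repair or cell cycle control, was exposed to compounds; growth inhibition was measured relative to vehicle-treated controls.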

[6] = NCI Yeast Anticancer Drug Screen. Data for the rad14 strain (AID 159);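 further: 0% = growth of vehicle-treated control cultures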; conditions: S. cerevisiae rad14 strain growth inhibition, stronger effect = higher value
Method in brief: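 Inhibition of growth is reported for a repair-deficient yeast mutant following compound treatment, calculated relative to cultures that received vehicle.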

[7] = NCI Yeast Anticancer Drug Screen. Data for the sgs1 mgt1 strain (AID 161);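 further: 0% = growth of cultures given vehicle only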; conditions: S. cerevisiae sgs1 mgt1 strain, stronger effect = higher value
Method in brief: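 Percent growth inhibition was derived by comparing compound-exposed mutant yeast with vehicle-exposed cultures. The strain carries alterations in DNA damage repair.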

[8] = NCI Yeast Anticancer Drug Screen. Data for the CLN2oe strain (AID 163);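 further: 0% = growth of vehicle-only control cultures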; conditions: S. cerevisiae CLN2oe strain, stronger effect = higher value
Method in brief: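 Yeast cells carrying a defined cell-cycle control alteration were exposed to test compounds. Growth inhibition was scored against vehicle-treated control cultures.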

[9] = NCI Yeast Anticancer Drug Screen. Data for the cln2 rad14 strain (AID 165);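 further: 0% = growth equal to vehicle treated cultures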; conditions: S. cerevisiae cln2 rad14 strain, stronger effect = higher value
Method in brief: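 Yeast carrying cln2 and rad14 alterations (cell cycle control and DNA damage repair) were exposed to compounds. Growth inhibition was measured against vehicle-treated controls.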

[10] = NCI Yeast Anticancer Drug Screen. Data for the bub3 strain (AID 167); conditions: S. cerevisiae bub3 mutant strain, stronger effect = higher value
Method in brief: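 Mutant yeast screening strain plus compound; vehicle-treated cultures serve as the 0% inhibition reference.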

[11] = NCI Yeast Anticancer Drug Screen. Data for the wt2 strain (AID 169); conditions: S. cerevisiae wt2 strain growth inhibition, stronger effect = higher value
Method in brief: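 Yeast cells were exposed to test compounds, and growth inhibition was measured relative to vehicle-treated controls.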

[12] = NCI Yeast Anticancer Drug Screen. Data for the mlh1 strain (AID 171);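 further: 0% = growth of vehicle-treated control cultures of the same strain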; conditions: S. cerevisiae mlh1 strain growth inhibition, stronger effect = higher value
Method in brief: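 Yeast carrying a defined genetic alteration in DNA damage repair or cell cycle control were exposed to test compounds. Growth inhibition was measured relative to vehicle-treated controls.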

[13] = NCI Yeast Anticancer Drug Screen. Data for the sgs1 strain (AID 173);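 further: 0% = growth of vehicle-only control cultures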; conditions: S. cerevisiae sgs1 mutant, stronger effect = higher value
Method in brief: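 Yeast mutant strains carrying defined defects in DNA damage repair or cell cycle control were exposed to test compounds. Growth inhibition was scored against vehicle-treated controls.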

[14] = NCI Yeast Anticancer Drug Screen. Data for the mlh1 rad18 strain (AID 175); conditions: S. cerevisiae mlh1 rad18 strain growth inhibition, stronger effect = higher value
Method in brief: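 Growth inhibition of the yeast strain was measured after compound exposure and expressed relative to vehicle-treated controls. The strain carries defined defects in DNA damage repair.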

[15] = NCI Yeast Anticancer Drug Screen. Data for the rad18 strain (AID 177); conditions: S. cerevisiae rad18 mutant growth inhibition, stronger effect = higher value
Method in brief: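 Yeast carrying a defined DNA damage repair alteration were exposed to compounds. Growth inhibition was expressed relative to vehicle-treated controls.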

[16] = at 5.0 µM (retest, dose inferred, filed as 0.5)
[17] = at 50.0 µM (retest, dose inferred, filed as 5.0)

Cc1c2ccccc2cc2ccccc12
growth inhibition ([1]; at 1.2 µM): -2%
growth inhibition ([1]; at 3.7 µM): 1%
growth inhibition ([1]; at 11.0 µM): 24%
growth inhibition ([1]; at 33.0 µM): 93% (active)
growth inhibition ([1]; at 100.0 µM): 98% (active)
growth inhibition ([2]; at 1.2 µM): 52%
growth inhibition ([2]; at 3.7 µM): 84% (active)
growth inhibition ([2]; at 11.0 µM): 96% (active)
growth inhibition ([2]; at 33.0 µM): 98% (active)
growth inhibition ([2]; at 100.0 µM): 98% (active)
growth inhibition ([3]; at 1.2 µM): -2%
growth inhibition ([3]; at 3.7 µM): 19%
growth inhibition ([3]; at 11.0 µM): 73% (active)
growth inhibition ([3]; at 33.0 µM): 99% (active)
growth inhibition ([3]; at 100.0 µM): 99% (active)
growth inhibition ([4]; at 1.2 µM): 4%
growth inhibition ([4]; at 3.7 µM): 36%
growth inhibition [4, 16]: 16%
growth inhibition ([4]; at 11.0 µM): 83% (active)
growth inhibition ([4]; at 33.0 µM): 98% (active)
growth inhibition [4, 17]: 98% (active)
growth inhibition ([4]; at 50.0 µM): 98.3% (active)
growth inhibition ([4]; at 100.0 µM): 98% (active)
growth inhibition ([5]; at 1.2 µM): -2%
growth inhibition ([5]; at 3.7 µM): 14%
growth inhibition [5, 16]: 35%
growth inhibition ([5]; at 11.0 µM): 61%
growth inhibition ([5]; at 33.0 µM): 99% (active)
growth inhibition [5, 17]: 99% (active)
growth inhibition ([5]; at 50.0 µM): 98.6% (active)
growth inhibition ([5]; at 100.0 µM): 99% (active)
growth inhibition ([6]; at 1.2 µM): 5%
growth inhibition ([6]; at 3.7 µM): 21%
growth inhibition ([6]; at 11.0 µM): 55%
growth inhibition ([6]; at 33.0 µM): 99% (active)
growth inhibition ([6]; at 100.0 µM): 99% (active)
growth inhibition [7, 16]: 34%
growth inhibition [7, 17]: 99% (active)
growth inhibition ([7]; at 50.0 µM): 98.4% (active)
growth inhibition ([8]; at 1.2 µM): 9%
growth inhibition ([8]; at 3.7 µM): 29%
growth inhibition ([8]; at 11.0 µM): 82% (active)
growth inhibition ([8]; at 33.0 µM): 99% (active)
growth inhibition ([8]; at 100.0 µM): 99% (active)
growth inhibition [9, 16]: 51%
growth inhibition [9, 17]: 99% (active)
growth inhibition ([9]; at 50.0 µM): 98% (active)
growth inhibition ([10]; at 1.2 µM): -3%
growth inhibition ([10]; at 3.7 µM): 7%
growth inhibition [10, 16]: 58%
growth inhibition ([10]; at 11.0 µM): 49%
growth inhibition ([10]; at 33.0 µM): 95% (active)
growth inhibition [10, 17]: 99% (active)
growth inhibition ([10]; at 50.0 µM): 98.2% (active)
growth inhibition ([10]; at 100.0 µM): 99% (active)
growth inhibition ([11]; at 1.2 µM): -4%
growth inhibition ([11]; at 3.7 µM): -1%
growth inhibition ([11]; at 11.0 µM): 63%
growth inhibition ([11]; at 33.0 µM): 98% (active)
growth inhibition ([11]; at 100.0 µM): 99% (active)
growth inhibition ([12]; at 1.2 µM): 8%
growth inhibition ([12]; at 3.7 µM): 27%
growth inhibition ([12]; at 11.0 µM): 86% (active)
growth inhibition ([12]; at 33.0 µM): 99% (active)
growth inhibition ([12]; at 100.0 µM): 99% (active)
growth inhibition ([13]; at 1.2 µM): -14%
growth inhibition ([13]; at 3.7 µM): 20%
growth inhibition ([13]; at 11.0 µM): 97% (active)
growth inhibition ([13]; at 33.0 µM): 99% (active)
growth inhibition ([13]; at 100.0 µM): 99% (active)
growth inhibition [14, 16]: 65%
growth inhibition [14, 17]: 99% (active)
growth inhibition ([14]; at 50.0 µM): 97.8% (active)
growth inhibition ([15]; at 1.2 µM): 5%
growth inhibition ([15]; at 3.7 µM): 25%
growth inhibition ([15]; at 11.0 µM): 76% (active)
growth inhibition ([15]; at 33.0 µM): 98% (active)
growth inhibition ([15]; at 100.0 µM): 98% (active)

CC1CN=C(Nc2ccccc2)S1 (stereo unspecified)
growth inhibition ([1]; at 1.2 µM): -15%
growth inhibition ([1]; at 3.7 µM): -5%
growth inhibition ([1]; at 11.0 µM): -21%
growth inhibition ([1]; at 33.0 µM): -25%
growth inhibition ([1]; at 100.0 µM): -32%
growth inhibition ([2]; at 1.2 µM): -52%
growth inhibition ([2]; at 3.7 µM): -46%
growth inhibition ([2]; at 11.0 µM): -49%
growth inhibition ([2]; at 33.0 µM): -72%
growth inhibition ([2]; at 100.0 µM): -54%
growth inhibition ([3]; at 1.2 µM): -57%
growth inhibition ([3]; at 3.7 µM): -76%
growth inhibition ([3]; at 11.0 µM): -54%
growth inhibition ([3]; at 33.0 µM): -51%
growth inhibition ([3]; at 100.0 µM): -60%
growth inhibition ([4]; at 1.2 µM): -5%
growth inhibition ([4]; at 3.7 µM): 12%
growth inhibition [4, 16]: 100% (active)
growth inhibition ([4]; at 11.0 µM): -7%
growth inhibition ([4]; at 33.0 µM): 3%
growth inhibition [4, 17]: 100% (active)
growth inhibition ([4]; at 50.0 µM): 78.5% (active)
growth inhibition ([4]; at 100.0 µM): -17%
growth inhibition ([5]; at 1.2 µM): -49%
growth inhibition ([5]; at 3.7 µM): -67%
growth inhibition [5, 16]: 100% (active)
growth inhibition ([5]; at 11.0 µM): -80%
growth inhibition ([5]; at 33.0 µM): -40%
growth inhibition [5, 17]: 100% (active)
growth inhibition ([5]; at 50.0 µM): 88.8% (active)
growth inhibition ([5]; at 100.0 µM): -60%
growth inhibition ([6]; at 1.2 µM): -49%
growth inhibition ([6]; at 3.7 µM): -54%
growth inhibition ([6]; at 11.0 µM): -58%
growth inhibition ([6]; at 33.0 µM): -51%
growth inhibition ([6]; at 100.0 µM): -41%
growth inhibition [7, 16]: 2%
growth inhibition [7, 17]: 6%
growth inhibition ([7]; at 50.0 µM): 89.2% (active)
growth inhibition ([8]; at 1.2 µM): -14%
growth inhibition ([8]; at 3.7 µM): -15%
growth inhibition ([8]; at 11.0 µM): -7%
growth inhibition ([8]; at 33.0 µM): -2%
growth inhibition ([8]; at 100.0 µM): 10%
growth inhibition [9, 16]: 16%
growth inhibition [9, 17]: 37%
growth inhibition ([9]; at 50.0 µM): 90.3% (active)
growth inhibition ([10]; at 1.2 µM): -26%
growth inhibition ([10]; at 3.7 µM): -20%
growth inhibition [10, 16]: 26%
growth inhibition ([10]; at 11.0 µM): -41%
growth inhibition ([10]; at 33.0 µM): -25%
growth inhibition [10, 17]: 9%
growth inhibition ([10]; at 50.0 µM): 87.4% (active)
growth inhibition ([10]; at 100.0 µM): -46%
growth inhibition ([11]; at 1.2 µM): -31%
growth inhibition ([11]; at 3.7 µM): -15%
growth inhibition ([11]; at 11.0 µM): -21%
growth inhibition ([11]; at 33.0 µM): -24%
growth inhibition ([11]; at 100.0 µM): -13%
growth inhibition ([12]; at 1.2 µM): -8%
growth inhibition ([12]; at 3.7 µM): -7%
growth inhibition ([12]; at 11.0 µM): -14%
growth inhibition ([12]; at 33.0 µM): -32%
growth inhibition ([12]; at 100.0 µM): -24%
growth inhibition ([13]; at 1.2 µM): -29%
growth inhibition ([13]; at 3.7 µM): -36%
growth inhibition ([13]; at 11.0 µM): -40%
growth inhibition ([13]; at 33.0 µM): -23%
growth inhibition ([13]; at 100.0 µM): -40%
growth inhibition [14, 16]: 100% (active)
growth inhibition [14, 17]: 100% (active)
growth inhibition ([14]; at 50.0 µM): 81.6% (active)
growth inhibition ([15]; at 1.2 µM): -50%
growth inhibition ([15]; at 3.7 µM): -54%
growth inhibition ([15]; at 11.0 µM): -51%
growth inhibition ([15]; at 33.0 µM): -58%
growth inhibition ([15]; at 100.0 µM): -42%
